High-throughput results as filed in PubChem BioAssay.
In the library only some 11% were active in any assay of this set; here they are far more common.
HCV inh: qHTS Assay for Inhibitors of Hepatitis C Virus (HCV); Huh7.5.1 HCVcc-Cre infection, luciferase reporter, 44 h; Potency, µM (series often up to 41.8 µM), for inactives: at the highest dose activity change, negative = inhibition, most hits filed as inhibitors; 340,000 tested, 3.4% active; also: % is scaled to controls: 0 for no effect and ±100 for the full control effect
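Infectious HCVcc-Cre (~0.5 moi) was added to cells just after compound, with cells seeded 4 h earlier at 1,000 per well. Luciferase activity after 44 h culture reported infection; substrate was incubated 15 min at room temperature before reading.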
Pf growth 48h: Primary qHTS for delayed death inhibitors of the malarial parasite plastid, 48 hour incubation; 310,000 tested, 5.9% active; P. falciparum luciferase growth in erythrocytes, 48 h; Potency, µM (top dose mostly 28.7 µM), without a hit: at the top dose activity change, negative = inhibition, most hits filed as inhibitors; also: % is scaled to controls: 0 for no effect and ±100 for the full control effect
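Read-out is firefly luciferase luminescence from an integrated reporter in P. falciparum, so falling signal marks reduced parasite growth. Infected erythrocytes were at 2% hematocrit and 0.1% parasitemia (final) in Albumax-supplemented RPMI 1640.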
NS1 function inh: qHTS Assay for Inhibitors of Influenza NS1 Protein Function; Potency, µM (top dose mostly 46.1 µM), for the others: at the top dose activity, positive = more growth; 270,000 tested, 0.4% active; calls by dose curve; also: actives are rising curves; nearly all actives have a fitted effect of over 50% in size
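In this qHTS, NS1 from influenza A is expressed in budding yeast, where it slows growth. Cells are switched from glucose to 2% galactose medium (pH 6.0, -URA), treated with compound, and growth recovery is read at OD600.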
Vaccinia mCherry: qHTS for Stage-Specific Inhibitors of Vaccinia Orthopoxvirus: mCherry Reporter Primary qHTS; Vaccinia virus mCherry reporter infection, fluorescence; 310,000 tested, 0.63% active; Potency, µM (doses to about 36.5 µM), for inactives: top-dose activity change, negative = inhibition, hits mostly inhibitors; calls by dose curve; tested in A549 cells; also: % is scaled to controls: 0 for no effect and ±100 for the full control effect; nearly all actives have a fitted effect of over 35% in size
Pf growth 96h: Primary qHTS for delayed death inhibitors of the malarial parasite plastid, 96 hour incubation; P. falciparum luciferase reporter growth, 96 h; Potency, µM (series often up to 28.7 µM), for the others: at the highest dose activity change, negative = inhibition, actives largely listed as inhibitors; 320,000 tested, 6.9% active; also: % is scaled to controls: 0 for no effect and ±100 for the full control effect
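Infected RBCs, 2% Hct / 0.05% parasitemia final; luciferase-reporter P. falciparum; cpd 96 h, 37 C, 5% CO2; luciferase detection reagent; luminescence.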
VACV Venus inh: qHTS for Stage-Specific Inhibitors of Vaccinia Orthopoxvirus: Venus Reporter Primary qHTS; 330,000 tested, 0.46% active; Potency, µM (top dose mostly 36.5 µM), without a hit: at the highest dose activity change, negative = inhibition, actives largely listed as inhibitors; AID 720580, 2013; Vaccinia virus Venus reporter expression, fluorescence; calls by dose curve; tested in A549 cells; also: % is scaled to controls: 0 for no effect and ±100 for the full control effect; nearly all actives have a fitted effect of over 30% in size
The depositor's hits bear a star; i = inactive; ? = inconclusive; . = not tested or not shown; ! = a repeat was not active; [ ] = another dose, or the depositor's remark. Unless noted, calls follow the shape of the dose curve; as a rule, active = well fitted inhibition curve with a large enough effect; inconclusive = small, poorly fitted or top-dose-only effect, or another doubt; inactive = no such curve, though single readings can be large or run the other way. Potency is read from the fitted curve at half-maximal effect.

SMILES | HCV inh | Pf growth 48h | NS1 function inh | Vaccinia mCherry | Pf growth 96h | VACV Venus inh
CC(CSc1nnnn1-c1ccccc1)Cn1c(N2CCN(C)CC2)nc2c1c(=O)[nH]c(=O)n2C (stereo not drawn) | 9% | ? | . | -12% | ? | -14%
Cn1cc(CN2CCN(c3ncccn3)CC2)c(-c2cccc(Cl)c2)n1 | 7% | -20% | -5% | -13% | 6% | -19%
Cc1sc(NC(=O)c2cc(-c3ccccc3)nc3ccccc23)c(C(N)=O)c1C | 13µM* | -65% | 16% | -18% | -16% | -17%
COc1ccc(-c2cc(C(F)(F)F)nc(NCc3ccc(Cl)cc3)n2)cc1 | . | . | . | -16% | . | -1%
Cc1ccc(-c2nn(-c3cc(Cl)ccc3[N+](=O)[O-])c(=O)c3ccccc23)cc1C | -16% | 5.2µM* | 26% | -28% | ? | -18%
C=CCOC(=O)C1=C(C)NC(SCC)=C(C#N)C1c1ccc(Cl)cc1 (stereo not drawn) | 10µM* | ? | 0% | i | 10µM* | -20%
Brc1ccc(-c2csc(N3CCOCC3)n2)cc1 | 11µM* | i | . | . | ? | .
CN(C)CCCCOc1ccc(F)cc1 | -9% | -19% | . | i | 12µM* | -4%
N#Cc1c(NC(=O)c2ccccc2)sc2c1CCCCC2 | ? | 458% | 1% | . | ? | -23%
CC(C)c1ccc(NC(=O)Cn2nnc(C(=O)NCc3ccc4c(c3)OCO4)c2N)cc1 | 6% | -17% | 6% | -15% | 9.3µM* | 0%
O=C(Nc1ccccc1C(=O)N1CCCCCC1)c1cccc(S(=O)(=O)N2CCOCC2)c1 | 0% | 12µM* | -2% | -19% | ? | -6%
COc1ccc(CN=C(C)c2c(C(F)(F)F)[nH]n(-c3nc4ccccc4s3)c2=O)cc1 | ? | 103% | 11% | . | . | .
Cc1ccc(-c2nn(-c3cc(N4CCNCC4)ccc3[N+](=O)[O-])c(=O)c3ccccc23)cc1 | ? | ? | ? | -15% | 0% | -19%
COc1ccccc1CCNC(=O)CC1C(=O)NCCN1CCCc1ccccc1 (stereo not drawn) | -3% | ? | 27% | . | 9% | .
COc1ccccc1N1CCN(C(c2ccccc2)c2nnnn2CCc2ccccc2)CC1 (stereo not drawn) | ? | 10µM* | -1% | -15% | -6% | -26%
NS(=O)(=O)c1ccc(-c2ccc(/C=C3\C(=O)Nc4ccccc43)o2)cc1 | . | 38% | 10% | . | -7% | .
CCCCCCCCCCOC(=O)Cn1c(COc2ccc(OC)cc2)[n+](C)c2ccccc21 | ? | 4.1µM* | -52% | ? | 4.7µM*! | 11µM*
CC(C)(C)c1ccc(C(=O)N2CCN(c3nc4ccccc4o3)CC2)cc1 | 10µM* | . | 11% | i | 11% | -18%
CCN1CCN(Cc2ccc(NC(=O)c3ccc(C)c(NC(=O)C4=NN(c5ccccc5)C(=O)C4)c3)cc2C(F)(F)F)CC1 | -17% | 0.41µM* | 3% | ? | 0.52µM* | -12%
CCOC(=O)c1cnc(-n2nc(C)cc2C)nc1N(CC)CC | -28% | 12µM* | -98% | . | . | .
COc1cc(C)c(NC(c2ccccc2)c2ccccc2)cc1OC | 8% | -22% | . | -6% | -27% | 0%
CCOC(=O)c1cnc2c(ccc3ccccc32)c1NCCO | 11µM* | 14% | -15% | . | ? | ?
COc1ccc(C(=O)N2CCc3cc(OC)c(OC)cc3C2c2ccc(OC)c(OC)c2)cc1 (stereo not drawn) | 12% | ? | -6% | -18% | ? | -25%
Nc1cc[n+](CC(=O)c2ccc3c(c2)OCCO3)cc1 | ? | 4.7µM* | 14% | . | ? | .
Cc1ccc(S(=O)(=O)N2CCOCC2)cc1N/N=C(\C#N)c1nc2ccccc2[nH]1 | 2% | ? | ? | . | 3.3µM* | .
SMILES | HCV inh | Pf growth 48h | NS1 function inh | Vaccinia mCherry | Pf growth 96h | VACV Venus inh
COc1cccc(CNC(=O)c2ccc(Cl)c(NC3=NC4CS(=O)(=O)CC4S3)c2)c1 (stereo not drawn) | 11% | 1% | -2% | 12%[7.34 µM] | 2.6µM* | 0%[7.34 µM]
O=C(CNC1CCCCC1)Nc1cccc(C(F)(F)F)c1 | -4% | -23% | -5% | -19% | 9.3µM* | -29%
CCCOc1ccc(C(=O)Nc2ccc3c(c2)OCO3)cc1 | ? | 191% | -7% | . | 54% | .
CCOC(=O)Cc1csc(SCC(=O)Nc2cccc(Cl)c2)n1 | -7% | . | -65% | . | 42% | -9%
O=C(NCc1cccnc1)c1cccnc1-c1nc2ccccc2s1 | -14% | . | 6% | . | ? | .
COc1ccccc1-c1cncnc1NCc1cccnc1 | . | . | . | i | . | 0%
O=C(CSc1nnc(C2CC2)n1Cc1ccccc1)NCc1ccccc1 | 9% | -10% | -6% | . | 37% | .
O=C(Nc1cccc(-c2cnc3ccccc3n2)c1)C1CC(=O)N(c2ccccc2)C1 (stereo not drawn) | 13µM* | 3% | 8% | -6% | 14% | -15%
Cn1c(=S)c2[nH]c(SCCN3CCCC3)nc2n(C)c1=O | -16% | 12µM* | 5% | 0% | ? | -13%
CC(Oc1ccc2c3c(c(=O)oc2c1)CCC3)C(=O)NC1CCN(Cc2ccccc2)CC1 (stereo not drawn) | -15% | ? | 3% | . | ? | .
Cc1ccc(C(=O)Nc2nnn(C)n2)cc1 | 11% | 63% | -3% | -16% | -1% | -10%
Brc1ccc2nc(C3CCCCC3)c(Cc3ccccc3)n2c1 | . | . | . | i | . | -6%
CCOC(=O)[C@H]1[C@H]2COc3ccccc3[C@@H]2N2C(=O)c3cc(Cl)ccc3NC(=O)[C@@]12C | -6% | 10µM* | . | -11% | 12µM* | -14%
